Compound activity: PubChem BioAssay, National Center for Advancing Translational Sciences (NCATS)
Only some compounds are listed: those with a hit (about 6.7% of all), similar ones and a draw of the others.
SW480 rereplic = induces DNA re-replication in SW480 colon adenocarcinoma cells | Potency, µM (top dose mostly 46.1 µM), for the others: at the top dose re-replication activation, hits mostly activators | 340,000 tested, 1.8% active | AID 624297 | SW480 DNA re-replication, Hoechst DNA content imaging, 48 h; also: % of control where 0% means no effect; nearly all actives have a fitted effect of over 55% in size
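Treated cells incubate 48 hr (37 C, 5% CO2), are stained 40 min with Hoechst, and nuclear fluorescence is enumerated; a rise in nuclei with high DNA signal marks re-replication.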
KB-V1 cytotox = kills drug-selected multidrug resistant KB-V1 cells; KB-V1 MDR cells viability, CellTiter-Glo, 72 h; Potency, µM (doses to about 46.1 µM), most hits filed as cytotoxic; 400,000 tested, 3.4% active; AID 1347076; also: % is scaled to controls: 0 for no effect and ±100 for the full control effect; nearly all actives have a fitted effect of over 60% in size
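qHTS viability screen in drug-selected KB-V1 MDR cells: 72 h compound treatment at 37 degrees C, ATP luminescence end point.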
KB-3-1 tox = kills parental KB-3-1 adenocarcinoma cells; Potency, µM (series often up to 46.1 µM), actives largely listed as cytotoxic; 400,000 tested, 1.4% active; KB-3-1 viability, CellTiter-Glo ATP luminescence, 72 h; also: % is scaled to controls: 0 for no effect and ±100 for the full control effect; nearly all actives have a fitted effect of over 60% in size
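Luminescent ATP read-out (CellTiter-Glo) measures survival of drug-naive KB-3-1 cells after 72 h compound exposure at 37 °C. Titration series was screened from lowest to highest concentration, with DMSO vehicle plates as background controls.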
MCF10A rereplic = inducers of DNA re-replication in MCF 10A breast cells. MCF 10A DNA re-replication, Hoechst nuclear intensity, 48 h. Potency, µM (highest dose often 46.1 µM), for the others: top-dose activity, positive = re-replication, most hits filed as activators. 350,000 tested, 2.9% active. AID 624296; also: % of control where 0% means no effect; nearly all actives have a fitted effect of over 50% in size
PINK1 modulator = changes PINK1 expression. AID 624263. PINK1 immunofluorescence, high-content cytometry, 24 h. 410,000 tested, 0.2% active. Potency, µM (highest dose often 76.6 µM), for inactives: top-dose activation (PINK1 increase), hits mostly activators; active = well fitted activation curve with a large enough effect; inconclusive = small, poorly fitted or top-dose-only effect; cell line not stated here; also: % of control where 0% means no effect; nearly all actives have a fitted effect of over 65% in size
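Compound titrations (5 concentrations, 24 h) on a stable cell line; DMSO and CCCP controls. Endpoint: fixed-cell PINK1 immunofluorescence with mitochondrial, cell and nuclear markers, scanned by microplate cytometer.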
The depositor's hits bear a star; i = inactive; ? = inconclusive; . = no result given; [ ] = dose if it differs, or a comment. Unless noted, calls follow the shape of the dose curve; as a rule, active = well fitted curve in the direction sought with a large enough effect; inconclusive = small, poorly fitted or top-dose-only effect, or another doubt; inactive = no such curve, though single readings can be large; an effect the other way counts as inactive or inconclusive. Potency is read from the fitted curve at half-maximal effect.

SMILES	SW480 rereplic	KB-V1 cytotox	KB-3-1 tox	MCF10A rereplic	PINK1 modulator
Cc1ccc(N2CCN(S(=O)(=O)c3ccc4c(c3)CC(=O)N4)CC2)cc1	.	i	i	.	.
CC(C)(C)C1CCc2onc(C(=O)Nc3ccc(F)cc3F)c2C1 (configuration not stated)	-0.4%	23.1µM*	i	-2.0%	4.6%[38.3 µM]
COc1cc(O)oc1C=Nc1ccc(Cl)cc1	-18.3%	i	i	8.5%	-0.5%
CN(C)S(=O)(=O)NCC1CCCN(Cc2cc3ccccc3s2)C1 (configuration not stated)	0.2%	i	i	-6.1%	-2.9%
COc1ccc2c(=O)n3nc(Nc4cccc(N5CCN(C)CC5)c4)sc3nc2c1	.	i	i	.	.
Cc1cccn2c(=O)c3cc(C(=O)NC4CCCCC4)c(=N)n(Cc4ccc(F)cc4)c3nc12	1.3µM*	i	i	?	1.0%
O=C1NC[C@H](CCCCN2CCN(CCc3ccccc3)C(=O)C2=O)N(CCc2ccccc2)C1=O	.	i	i	.	1.4%
Cc1ccccc1CCNC(=O)c1ccc2c(c1)nc1n2CCC(C)C1 (configuration not stated)	.	.	.	.	1.0%
COC(=O)c1ccc(C(=O)NC2CCCc3c2cnn3-c2ccc(C)c(C)c2)cc1 (configuration not stated)	6.51µM*	5.17µM*	1.64µM*	2.31µM*	?
Cc1ccc(NS(=O)(=O)c2cc(C(=O)N(C)C3CCN(C)CC3)ccc2Cl)cc1Cl	-0.3%	i	i	19.7%	-0.3%
COc1ccc(C(=O)CC(=O)c2ccccc2)cc1	2.91µM*	?	i	1.8%	1.0%
COc1cccc(C(C)(O)c2nc(-c3ccc(S(C)(=O)=O)cc3)cs2)c1 (configuration not stated)	.	16.4µM*	18.4µM*	.	-0.9%
Cc1ccc(-n2cc(CN3CCN(c4ccccn4)CC3)c(-c3ccc(F)cc3)n2)cc1	?	?	?	18.4µM*	2.3%
CCN(CC)CCCNc1nc2cc(OC)c(OC)cc2c2nc(-c3ccccc3)nn12	?	16.4µM*	23.1µM*	?	-4.4%
COc1cc(SC)ccc1C(=O)NCc1ccccc1	-130.5%	20.6µM*	i	2.9%	0.0%
CCCCCCCCCCCCCCCC[N+](C)(C)CCl	20.6µM*	i	?	24.7%	-5.1%
COc1cccc(CN2CCN(C(=O)c3ccco3)CC2)c1	-22.6%	i	i	0.581µM*	0.3%
N#Cc1ccc(Oc2cccc3cccnc23)c([N+](=O)[O-])c1	11.9%	20.6µM*	i	?	-0.4%
CN(C(=O)CCCN1C(=O)c2ccccc2C1=O)C1CCCCC1	-4.9%	11.6µM*	i	4.2%	3.2%
CCCc1cc(=O)[nH]c(SCC(=O)NC(=O)OCC)n1	1.1%	i	i	1.4%	10.8%[38.3 µM]
Cc1ccccc1OCC(=O)NNC(=S)NC(=O)c1ccco1	?	i	?	14.1µM*	11.3%[38.3 µM]
Cc1ccc(NNC(=O)c2ccno2)cc1C	2.2%	i	16.4µM*	-5.8%	-0.1%
COc1cccc(N2CCN(C(=O)c3ccc(CS(=O)Cc4ccc(C)cc4)o3)CC2)c1 (configuration not stated)	-7.8%	?	i	0.2%	2.1%
O=C(c1ccc2c(c1)OCO2)c1cn(Cc2ccc(Cl)cc2)c2ccc(F)cc2c1=O	.	i	i	.	-0.4%
O=C(O)c1ccccc1C=NNc1ccccn1	-1.6%	i	i	-3.3%	-3.2%
SMILES	SW480 rereplic	KB-V1 cytotox	KB-3-1 tox	MCF10A rereplic	PINK1 modulator
COc1cc2c(cc1OC)C(C)N(C(=O)c1cccs1)CC2 (configuration not stated)	13.3%	?	i	16.6%	2.2%
COc1ccc(Cl)cc1N1C(=O)[C@@H]2C[C@H]1CN2Cc1nc2ccccc2nc1C	.	.	.	.	0.9%
COCC1CCCN(Cc2ccc3c(c2)CN(C(=O)c2cccnc2OC)CCO3)C1 (configuration not stated)	.	.	.	.	0.0%
COCc1cccc(-c2csc(C(C)(NC(C)=O)c3ccccc3)n2)c1 (configuration not stated)	.	i	i	.	1.1%
Brc1ccc2[nH]c3c(c2c1)CCC3	13.6%	i	?	-0.7%	1.7%
CC(=O)NC(c1ccc(C(C)C)cc1)c1ccc2cccnc2c1O (configuration not stated)	0.82µM*	?	0.651µM*	?	4.9%
CN1CCN(c2ncc3nc(CCc4ccccc4)c(=O)n(C)c3n2)CC1	.	.	.	.	-0.9%
CCc1cc2cc(C(=O)N3CCN(Cc4ccccc4)CC3)sc2s1	-7.8%	14.6µM*	20.6µM*	?	15.8%
COc1cccc(-c2cnc(NCc3ccccc3Cl)n2C)c1	.	i	i	.	12.2%
CC(CC(=O)Nc1ccc2c(c1)c(=O)n(C)n2-c1ccc2ccccc2c1)C(F)(F)F (configuration not stated)	.	5.8µM*	5.8µM*	.	5.5%
Cc1ccc(-c2nn(-c3ccccc3)cc2C(=O)N2CCN(c3ccccn3)CC2)cc1	?	?	?	-1.1%[9.22 µM]	0.8%
Cc1onc(-c2c(Cl)cccc2Cl)c1C(=O)N/N=C(\N)COc1ccc(Cl)cc1	1.2%	i	4.11µM*	?	-1.9%
CCOC(=O)C1CCN(C(c2cccnc2)c2c(NC(=O)c3ccco3)sc(C)c2C)CC1 (configuration not stated)	?	2.91µM*	3.26µM*	?	10.6%
COCC(=O)N1CCC(Oc2ccc(C(=O)NCCCC3CCCC3)cc2)CC1	-3.8%	9.2µM*	?	-8.7%	-0.1%
COc1cc(C(=O)NC(=S)Nc2nc(-c3ccc(F)cc3)cs2)cc(OC)c1OC	-34.5%	i	?	-6.5%	1.1%
CC(=O)N1c2ccccc2N(Cc2ccc(C)cc2C)C(=O)C1(C)C	18.4µM*	?	4.11µM*	11.6µM*	7.4%
CCCCCCCCCC(=O)NNC(=O)c1c(O)c2ccccc2n(CC)c1=O	-1.7%	?	?	6.3%	?
CC(=O)N1c2c(cc(Br)cc2S(=O)(=O)NCc2cccnc2)CC1C (configuration not stated)	0.2%	i	i	3.6%	-1.0%
